Measured values reported in PubChem BioAssay AID2280 (The Scripps Research Institute Molecular Screening Center, 2010).
About 1,400 (0.44%) of roughly 320,000 compounds were called active. This is one part of a sample in which actives are shown more often than they occur.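 The calls were made as follows: active = percent inhibition above a per-plate cutoff, the plate mean of test compounds plus 3 SD (cut at about 30% in these data); inactive = the rest.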

target: Female germline-specific tumor suppressor gld-1 (Caenorhabditis elegans) (UniProt Q17339); assay: GLD-1/TGE RNA complex disruptors, primary screen, biochemical, fluorescence polarization (AID 2280); settings: purified GLD-1 + fluorescein TGE RNA, at 5.96 µM, active compounds read high;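 also: 0% = DMSO wells with GLD-1 and probe and 100% = wells lacking GLD-1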
Sequence (Q17339 whole entry, looked up): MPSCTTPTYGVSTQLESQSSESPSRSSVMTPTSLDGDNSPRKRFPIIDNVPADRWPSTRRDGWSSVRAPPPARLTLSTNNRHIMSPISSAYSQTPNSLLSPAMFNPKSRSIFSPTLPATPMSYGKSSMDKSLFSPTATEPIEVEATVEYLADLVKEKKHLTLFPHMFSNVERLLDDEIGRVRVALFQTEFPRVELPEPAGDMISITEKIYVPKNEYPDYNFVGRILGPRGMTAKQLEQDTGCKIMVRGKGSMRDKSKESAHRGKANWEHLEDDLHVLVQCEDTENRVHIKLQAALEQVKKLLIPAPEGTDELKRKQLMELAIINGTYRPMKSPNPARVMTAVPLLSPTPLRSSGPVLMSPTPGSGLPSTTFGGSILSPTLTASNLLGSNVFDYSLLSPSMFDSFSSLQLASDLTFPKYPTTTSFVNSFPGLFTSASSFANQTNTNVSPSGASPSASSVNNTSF

inhibition, active:
COc1ccc(N2CC(C(=O)NCCN3C(=O)S/C(=C\c4cccnc4)C3=O)CC2=O)c(OC)c1 (centres undefined) 118%
COC(=O)c1cc(CNC(=O)CC(C)c2ccccc2)ccc1OC (centres undefined) 31.6%
COc1ccc2[nH]c(C)c(CCN(Cc3cccs3)C(=S)Nc3ccccc3OC)c2c1 50%
Cc1ccc(/C=C(\C#N)C(=O)Nc2cccc3ncccc23)o1 59.6%
Nc1cccc2c1C(=O)N(Cc1nnc(-c3ccccc3Br)o1)C2=O 37%
Oc1ccc2ccccc2c1N=Nc1nccs1 33.5%
CN(CCOc1ccccc1)C(=O)c1cc(-c2ccco2)nc2ccccc12 44.1%
Brc1ccc(C2=CC(c3ccco3)n3ncnc3N2)cc1 (centres undefined) 158%
C[n+]1ccc(/C=C/c2c[nH]c3ccccc23)cc1 55.5%
CC(C)(C)OC(=O)NCCCC1=CC2=CC(=O)C(C)(OC(=O)c3ccco3)C(=O)C2=CO1 (centres undefined) 86.5%
CCCN1CC=C2C(C#N)=C(N)C(C#N)(C#N)C(c3cc(OC)ccc3OC)C2C1 (centres undefined) 49%
Cc1ccc(CNC(=O)c2cccc3c2C(=O)c2ccc(N4CCC(C)CC4)cc2S3(=O)=O)cc1 124%
CC[N+](C)(CC)CCC[n+]1c(-c2ccccc2)c2cc(N)ccc2c2ccc(N)cc21 62.4%
COC/C=C/C1=CC2=CC(=O)C(C)(OC(=O)CCC(=O)OC)C(=O)C2=CO1 (centres undefined) 46.7%
COc1ncnc2c1N=C1CC(C)(C)CC(N)=C1S2 112%
CN(C)c1ccc(Nc2c3c4c(cccc4n(C)c2=O)C(=O)c2ccccc2-3)cc1 53.9%
O=C(OCC1O[C@@H](OC(=O)c2cc(O)c(O)c(O)c2)[C@@H](OC(=O)c2cc(O)c(O)c(O)c2)[C@@H](OC(=O)c2cc(O)c(O)c(O)c2)[C@@H]1OC(=O)c1cc(O)c(O)c(O)c1)c1cc(O)c(O)c(O)c1 (some centres undefined) 34.6%
CCN1/C(=C\c2ccc3ccccc3[n+]2CC)Sc2cc(C)ccc21 61.6%
Cc1cc2nc3c(=O)n(Cc4ccccc4)c(=O)[nH]c3nc2cc1N 190%

inhibition, inactive:
CC1CCN(C(=O)Cn2nnnc2CN2CCOCC2)CC1 0.79%
COc1cc(C(=O)N2C(=O)c3cccc(N)c3C2=O)cc(OC)c1OC 10.9%
O=S(=O)(c1ccc(Cl)cc1)N1CCCN(c2ccc(C(F)(F)F)cn2)CC1 3.79%
CC1CCCCC1NC(=O)COC(=O)Cc1ccc(Cl)cc1 (centres undefined) 0.1%
COc1cc2c(C(=O)N3CCN(C)CC3)c(CSc3ccccc3)n(C)c2cc1Br 0.62%
C[C@H](NC(=O)c1nc[nH]c1C(=O)N[C@@H](C)C(=O)OC(C)(C)C)C(=O)OC(C)(C)C 0.74%
CCn1c(SCc2ccccc2)nc2cc(OC)c(OC)cc2c1=O -3.64%
CC1CN(C(=O)CCC(=O)NCCCN2CCC(Cc3ccccc3)CC2)c2cc(Cl)ccc2O1 (centres undefined) 5.77%
CCOc1cc(/C=C2/C(=N)N3OC(C)=CC3=NC2=O)ccc1OC -3.88%
O=C(C1=C(O)C(=O)N(Cc2ccccc2)C1c1cccnc1)c1ccco1 (centres undefined) -1.41%
CCCCCCn1c(CN2CCCC(C)C2)nc2c1c(=O)n(C)c(=O)n2C (centres undefined) 9.13%
CC(C)CCn1c(=O)c2c(nc3n2CCCN3Cc2ccccc2)n(C)c1=O 2.24%
COc1ccc(OC)c(NC(=O)N[C@H](Cc2ccccc2)C(=O)NN)c1 6.48%
CCC(CO)Oc1cc(NCc2ccccc2)c2ncn(C3CCCC3)c2c1 (centres undefined) 5.5%
CCCC(C(=O)n1nc(C)cc1C)C(NS(=O)(=O)c1ccc(C)cc1)c1ccccc1 (centres undefined) 2.32%
O=C1NCCn2nc3ccccc3c21 -0.55%
O=S(=O)(NCCCCCCNS(=O)(=O)c1c(F)cccc1F)c1ccc2c(c1)OCCO2 -2.33%
CC1(C)CC[C@]2(C(=O)O)CC[C@]3(C)C(=CCC4[C@@]5(C)CC[C@H](O)C(C)(C)C5[C@H](O)C[C@]43C)[C@@H]2C1 (some centres undefined) 1.49%
CCCCn1ccnc1C(=O)c1cccc(S(=O)(=O)N2c3ccccc3CC2C)c1 (centres undefined) 0.24%
C=CCOc1cccc(C2C(C(=O)c3ccc(C)o3)=C(O)C(=O)N2CCCn2ccnc2)c1 (centres undefined) 5.89%
O=C(COC(=O)CSc1ccccc1)Nc1ccc(F)cc1F -2.02%
NNC(=O)c1oc2nc(-c3ccccc3)cc(-c3ccco3)c2c1N -23.7%
CN1CCN(c2ccccc2NC(=O)COc2ccc(C3CCCCC3)cc2)CC1 2.44%
N/C(=N\OC(=O)CCn1cccc(C(F)(F)F)c1=O)c1ccc(OC(F)(F)F)cc1 -1.66%
COc1ccc2c(CC(=O)N3CCc4cc(OC)c(OC)cc4C3)coc2c1 5.21%
Cc1cc(C)c(S(=O)(=O)c2cc(F)ccc2C)c(=O)[nH]1 -0.88%
COC(=O)c1cn(C)c2ccc(S(=O)(=O)N3CC(C)CC(C)C3)cc2c1=O (centres undefined) 3.86%
CC(C)N(C(=O)COC(=O)c1ccccc1C(=O)N1CCN(c2ccc(F)cc2)CC1)C(C)C 6.66%
COc1ccc(NC(=O)C(C)SCc2ccccc2)cc1 (centres undefined) 4.3%
Cc1cccc(-n2ncc3c(=O)[nH]c(SCC(=O)Nc4cc(C)on4)nc32)c1 2.41%
CC(C)[C@H](NC(=O)N1CCn2c1nc1ccccc12)C(=O)NC1CC1 -3.08%
CN(c1ccccc1)S(=O)(=O)c1ccc2[nH]c(=O)[nH]c2c1 -0.63%
CCOC(=O)c1ccccc1CN1C(=O)c2ccccc2S1(=O)=O 1.98%
O=C(c1cc(=O)c2ccccc2o1)N1CCN(c2ccccc2)CC1 -3.54%
CCC(C)[C@@H](C(=O)N1CCNCC1)n1cc(CCCCN)nn1 (some centres undefined) 3.86%
CC(C)N(C)C(=O)CCc1nnc(CCc2c[nH]c3ccccc23)o1 7.03%
C=CC[n+]1c(-c2ccc(C)cc2)csc1NNC(=O)Nc1ccccc1 -11.8%
COc1cc(OC)cc(-c2c(C#Cc3ccsc3)c3cc(-c4ccc(OC)cc4F)ccc3n2C)c1 -36.1%
Cc1ccc(N(Cc2cc(=O)[nH]c3ccccc23)C(=O)CCl)cc1 0.28%
Cc1ccc(C)c(OCCC(=O)OCC(=O)N2CCN(c3ccccc3)CC2)c1 -2.09%
CCCn1c(C(C)Nc2nc(-c3ccc(C)cc3)cs2)nc2cc(Cl)c(N3CCCCC3)cc21 (centres undefined) 2.12%
CCC(=NC1CC(C)(C)NC(C)(C)C1)C1=C(O)CC(C)(C)CC1=O 0.57%
N#C/C(=C(\O)CCl)c1nnc2n1CCCCC2 -10.3%
c1ccc(-n2nnnc2N2CCOCC2)cc1 -16.6%
CC[C@]1(O)CC2CN(CCc3c([nH]c4ccccc34)[C@@](C(=O)OC)(c3cc4c(cc3OC)N(C=O)[C@H]3[C@@](O)(C(=O)OC)[C@H](OC(C)=O)[C@]5(CC)C=CCN6CC[C@]43[C@@H]65)C2)C1 (some centres undefined) 8%
CCOC(=O)c1cnc2nc(SCc3ccccc3Cl)[nH]n2c1=O -4.26%
Cc1nn(C)cc1C(=O)c1ccccc1 1.39%
COc1cc(N2CCCC2)c(OC)cc1/C=C(/C#N)c1cccc(Br)c1 -45.9%
C[C@@H]1CC[C@@]2(OC1)O[C@H]1C[C@H]3[C@@H]4CC=C5C[C@@H](O)[C@H](O)C[C@]5(C)C4CC[C@]3(C)[C@H]1[C@@H]2C (some centres undefined) -7.94%
COC(=O)CN1C(=O)N/C(=C/c2ccc(OC)c(C)c2OC)C1=O 9.69%
CC1CCCC(NC(=O)c2cccc(N3CCCC3=O)c2)C1C (centres undefined) 2.8%
CCNS(=O)(=O)c1ccc(CCC(=O)N2CCN(c3cc(Cl)ccc3C)CC2)cc1 1.35%
O=C(c1cnccn1)N1CCN(S(=O)(=O)c2cccc(Cl)c2)CC1 3.23%
COc1cccc2cc(C(C)N(CCCN3CCOCC3)C(=O)Nc3ccc(Cl)cc3)oc12 (centres undefined) 2.92%
CSCCNC(=O)c1ccc2nc(Cc3ccccc3F)oc2c1 -1.35%
COc1ccc(N2C(=O)c3cccc4cccc(c34)C2=O)nn1 13.5%
CS(=O)(=O)N1CCN(C(=O)CSc2ccccc2)CC1 2.68%
COc1ccc(C(=O)NCCNc2ccc([N+](=O)[O-])cn2)cc1 9.44%
Cc1cnc(CN(C)C(=O)CC2C(=O)NCCN2Cc2cccc(F)c2F)[nH]1 (centres undefined) 9.56%
CN(C(=O)COC(=O)c1cc(-c2ccco2)nc2ccccc12)C1CCS(=O)(=O)C1 (centres undefined) 24.7%
CCOC(=O)c1cnc(SC)nc1Sc1ccc(Cl)cc1Cl 6.36%
Cc1cccc(OCC(=O)NCC(=O)N/N=C/c2ccc(N(C)C)cc2)c1 1.86%
O=C(Nc1ccc(Cl)cc1)N1CCc2[nH]c3ccccc3c2C1 7.58%
Cc1ccccc1Nc1nc(N)nc(CSc2ccccc2)n1 6.58%
CSc1ccc(S(=O)(=O)N2CCC(C(=O)NCc3ccncc3)CC2)cc1 -3.16%
Cc1ccc(S(=O)(=O)Nc2nc(CN3CCOCC3)nc3sc(C)c(C)c23)cc1 -15.1%
Cc1ccccc1SCC(=O)OCC(=O)N1CC(=O)Nc2ccccc21 1.92%
Cc1cc2ccccc2n1CCNC(=O)COc1ccc2ccccc2c1 7.21%
O=C1N=C2SCCN2/C1=C\c1c(Cl)cccc1Cl 3.87%
CC(C)n1cnc2c(NCc3ccccc3)cc(OCC3CCN(C)CC3)cc21 -21.3%
